Results filed as inconclusive are left out. Calls of active or inactive are those of the source. The calls were made as follows: active = hit-call score of the fitted dose curve at least 0.9, where 1 is the maximum; inconclusive = response in the unintended direction; inactive = score below 0.9.
Experiments:
[1] = molecular target: chimpanzee Androgen Receptor (AR), AR (gene 747460) (UniProt O97775); experiment: NVS_NR_cAR: NovaScreen (NVS) Nuclear Receptor Binding Assay for chimpanzee Androgen Receptor (AR) (AID 2283346);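 also: radioligand displacement from AR measured by scintillation counting in a cell-free assay; a loss of bound radioligand signal versus DMSO counts as binding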
Outline: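 Cell-free competition binding with insect-cell (Sf9/Sf21) extracted chimpanzee AR; scintillation signal from lysate at 72 h. Screened in duplicate at 25 uM, then concentration-response for actives; fitting relative to DMSO.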

[2] = molecular target: Androgen Receptor/SRC-1 Co-activator, AR (gene 367) (UniProt P10275); experiment: OT_AR_ARSRC1_0960: Odyssey Thera (OT) 16-hour HEK293T Protein-Complementation Assay for Androgen Receptor/SRC-1 Co-activator (AID 2283353);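 also: actives raise the signal above DMSO so potency reflects increased AR and SRC-1 complex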
Outline: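 Stable HEK293T line carries AR and SRC-1 each linked to a Venus fragment; chemicals are applied for 16 h, cells imaged at two wavelengths, and the 488 nm nucleus/cytoplasm ratio is taken as the signal, rising relative to DMSO.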

[3] = molecular target: Androgen Receptor/SRC-1 Co-activator, AR (gene 367) (UniProt P10275); experiment: OT_AR_ARSRC1_0480: Odyssey Thera (OT) 8-hour HEK293T Protein-Complementation Assay for Androgen Receptor/SRC-1 Co-activator (AID 2283354);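 also: hits raise the complementation signal above DMSO so AC50 marks enhancers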
Outline: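 Reconstituted split-Venus YFP signal from AR–SRC-1 interaction, read by imaging 8 h post-dose in stable HEK293T lines. The 488 nm nucleus-to-cytoplasm ratio (≥400 cells/image) was fitted upward against DMSO.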

[4] = molecular target: Estrogen receptor beta (Homo sapiens) (UniProt Q92731); experiment: OT_ER_ERbERb_0480: Odyssey Thera (OT) 8-hour HEK293T Protein-Complementation Assay for Estrogen Receptor-beta/-beta Homodimer (AID 2283357);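 also: active means signal gain over DMSO baseline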
Outline: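 ER-beta LBD homodimer PCA stably expressed in HEK293T; 8 h compound exposure, then formaldehyde fixation and Draq5 staining. Gain in nuclear/cytoplasmic fluorescence intensity versus DMSO vehicle, read on laser scanning cytometer.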

[5] = molecular target: Retinoic acid receptor alpha (Homo sapiens) (UniProt P10276); experiment: NVS_NR_hRARa_Agonist: NovaScreen (NVS) Nuclear Receptor Binding Assay for human Retinoic Acid Alpha Receptor Agonism (RAR) (AID 2283361)
Outline: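 Agonist-mode TR-FRET binding format using extracted protein, measured at 2 h post-dosing. Initial duplicate single-point screen at 25 uM preceded concentration series for actives; activity was normalized to DMSO baseline.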

[6] = molecular target: bovine Estrogen Receptor (ER), ESR1 (gene 407238) (UniProt P49884); experiment: NVS_NR_bER: NovaScreen (NVS) Nuclear Receptor Binding Assay for bovine Estrogen Receptor (ER) (AID 2283345);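 also: actives lower the bound radioligand count which means they displace the ER ligand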
Outline: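 Displacement of a radioligand from estrogen receptor in bovine uterine membrane preparations; scintillation signal taken at 18 hours, DMSO as baseline. Single-concentration duplicates (25 uM) preceded concentration-response follow-up of actives.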

[7] = molecular target: Estrogen receptor (Homo sapiens) (UniProt P03372); experiment: NVS_NR_hER: NovaScreen (NVS) Nuclear Receptor Binding Assay for human Estrogen Receptor (ER) (AID 2283348)
Outline: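 Cell-free MCF7-derived ER preparation, specific radioligand displaced by test compound, read by scintillation counting 18 h post-dosing. Duplicate single-point 25 uM screen, then concentration-response confirmation; DMSO baseline.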

[8] = molecular target: Estrogen receptor (Homo sapiens) (UniProt P03372); experiment: OT_ER_ERaERa_1440: Odyssey Thera (OT) 24-hour HEK293T Protein-Complementation Assay for Estrogen Receptor-alpha/-alpha Homodimer (AID 2283349);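 also: hits raise fluorescence above DMSO for agonists and antagonists alike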
Outline: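 HEK293T, stable ERα LBD (aa 310-547) homodimer PCA; 24 h compound exposure; mean fluorescence intensity (nuclear for agonists, nuclear plus cytoplasmic for antagonists) vs vehicle; positive fitting direction, DMSO baseline.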

[9] = molecular target: human Peroxisome Proliferator-activated Receptor alpha (PPARa), PPARA (gene 5465) (UniProt Q07869); experiment: NVS_NR_hPPARa: NovaScreen (NVS) Nuclear Receptor Binding Assay for human Peroxisome Proliferator-activated Receptor alpha (PPARa) (AID 2283359);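 also: activity means loss of TR-FRET signal versus DMSO baseline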
Outline: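 Loss of TR-FRET binding signal relative to DMSO was measured 1 h after chemical addition to extracted receptor protein. Chemicals were first tested in duplicate at 25 uM, and actives were followed up in concentration series.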

[10] = molecular target: Bile acid receptor (Homo sapiens) (UniProt Q96RI1); experiment: NVS_NR_hFXR_Antagonist: NovaScreen (NVS) Nuclear Receptor Binding Assay for human Farnesoid X Receptor Antagonism (FXR) (AID 2283350)
Outline: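 Antagonist-format time-resolved FRET binding assay with extracted human receptor protein, read 1 hour after compound addition. Compounds first screened at 25 uM in duplicate, then actives tested in concentration series, with loss of signal relative to DMSO.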

[11] = molecular target: Estrogen receptor (Homo sapiens) (UniProt P03372); experiment: OT_ER_ERaERa_0480: Odyssey Thera (OT) 8-hour HEK293T Protein-Complementation Assay for Estrogen Receptor-alpha/-alpha Homodimer (AID 2283351);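 also: rise in fluorescence from reassembled reporter fragments on ERα LBD homodimer in nucleus or whole cell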
Outline: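 Cells were treated for 8 hours, then imaged on a laser scanning plate cytometer. Complementation of reporter fragments fused to the human ERα ligand-binding domain (residues 310-547) in HEK293T gave fluorescence, and gain of signal over vehicle was fitted.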

[12] = molecular target: T1, Estrogen receptor (Homo sapiens) + Estrogen receptor beta (Homo sapiens) (UniProt P03372+Q92731); experiment: OT_ER_ERaERb_0480: Odyssey Thera (OT) 8-hour HEK293T Protein-Complementation Assay for Estrogen Receptor-alpha/-beta Heterodimer (AID 2283352)
Outline: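 HEK293T cells expressing ER-alpha/ER-beta LBD fusions to complementary reporter fragments were dosed with compound for 8 hours. Heterodimer formation was read as increased nuclear (agonist) or nuclear plus cytoplasmic (antagonist) mean fluorescence intensity versus DMSO vehicle.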

[13] = molecular target: T1, Estrogen receptor (Homo sapiens) + Estrogen receptor beta (Homo sapiens); experiment: OT_ER_ERaERb_1440: Odyssey Thera (OT) 24-hour HEK293T Protein-Complementation Assay for Estrogen Receptor-alpha/-beta Homodimer (AID 2283356);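 also: heteromer of ER alpha and ER beta binding domains; hits raise reporter fluorescence and both agonists and antagonists give an increase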
Outline: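 HEK293T cells stably expressing a PCA pair of ERα LBD (aa 310-547) and ERβ LBD (aa 263-489) were dosed for 24 h. Fluorescence intensity increase versus DMSO vehicle was fitted as gain-of-signal.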

[14] = molecular target: human Thyroid Receptor Alpha (TRa), THRA (gene 7067) (UniProt P10827); experiment: NVS_NR_hTRa_Antagonist: NovaScreen (NVS) Nuclear Receptor Binding Assay for human Thyroid Receptor Alpha Antagonism (TRa) (AID 2283362);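 also: activity is loss of signal relative to DMSO baseline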
Outline: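 Cell-free binding assay on extracted receptor protein, read 1 h after chemical dosing by AlphaLISA chemiluminescence; loss of signal relative to DMSO baseline marks antagonism. Primary screen ran in duplicate at 25 uM, with concentration series for actives.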

[15] = molecular target: human Adenosine Transporter (Adot), SLC29A1 (gene 2030) (UniProt Q99808); experiment: NVS_TR_hAdoT: NovaScreen (NVS) Transporter Assay for human Adenosine Transporter (Adot) (AID 2283368)
Outline: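 Binding displacement on U937 extracted protein, read 1 h post-dose by filtration and scintillation counting. Primary duplicate test at 25 uM, then singleton concentration series with 50 uM top; DMSO baseline.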

[16] = molecular target: guinea pig Sigma Receptor, Non-selective Binding, SIGMAR1 (gene 100135589) (UniProt Q60492); experiment: NVS_OR_gSIGMA_NonSelective: NovaScreen (NVS) Nuclear Receptor Binding Assay for guinea pig Sigma Receptor, Non-selective Binding (AID 2283367)
Outline: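 Guinea pig brain membrane sigma sites were labelled with a radioligand, and bound radioactivity was counted after filtration 1 h post-dose. Compounds were screened at 25 uM in duplicate, then retested as concentration series when active.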

PGR (gene 5241) = PGR (gene 5241) (UniProt P06401); experiment: NVS_NR_hPR: NovaScreen (NVS) Nuclear Receptor Binding Assay for human Progestron Receptor (PR) (AID 2283360);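 also: active means loss of bound radioligand signal versus DMSO baseline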
Outline: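 T47D-derived receptor preparation, cell-free, with tritiated or iodinated radioligand displacement measured by scintillation 18 h post-dosing. Single 25 uM duplicate screen, then concentration series; signal loss relative to DMSO.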

[17] = molecular target: rat Mineralocorticoid Receptor (MR), Nr3c2 (gene 25672) (UniProt P22199); experiment: NVS_NR_rMR: NovaScreen (NVS) Nuclear Receptor Binding Assay for rat Mineralocorticoid Receptor (MR) (AID 2283355)
Outline: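 Primary HTS ran in duplicate at a single 25 uM concentration, with concentration-series follow-up for actives. Receptor source: adrenalectomized rat brain supernatant, cell-free. Radioligand displacement read by scintillation at 24 h, relative to DMSO baseline.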

Measured: AC50

T1 sequence (P03372 whole entry, looked up, the tested form may be a part): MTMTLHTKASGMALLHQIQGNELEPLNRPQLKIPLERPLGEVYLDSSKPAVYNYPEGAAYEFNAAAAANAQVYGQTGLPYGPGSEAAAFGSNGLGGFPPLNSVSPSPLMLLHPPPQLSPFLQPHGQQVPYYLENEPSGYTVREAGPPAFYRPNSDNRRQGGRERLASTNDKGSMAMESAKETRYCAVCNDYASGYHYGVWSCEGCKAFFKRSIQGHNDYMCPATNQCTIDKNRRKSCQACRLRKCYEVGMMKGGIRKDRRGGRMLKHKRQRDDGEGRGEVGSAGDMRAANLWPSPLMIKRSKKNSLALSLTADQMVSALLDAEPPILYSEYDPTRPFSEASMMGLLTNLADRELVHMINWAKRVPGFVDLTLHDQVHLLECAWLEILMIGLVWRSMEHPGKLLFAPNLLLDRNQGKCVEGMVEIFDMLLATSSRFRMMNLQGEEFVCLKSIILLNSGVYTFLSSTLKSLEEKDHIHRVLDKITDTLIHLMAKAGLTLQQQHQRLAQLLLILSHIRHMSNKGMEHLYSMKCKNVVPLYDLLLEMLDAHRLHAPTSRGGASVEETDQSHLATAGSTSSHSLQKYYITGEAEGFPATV
T1 sequence (Q92731 whole entry, looked up, the tested form may be a part): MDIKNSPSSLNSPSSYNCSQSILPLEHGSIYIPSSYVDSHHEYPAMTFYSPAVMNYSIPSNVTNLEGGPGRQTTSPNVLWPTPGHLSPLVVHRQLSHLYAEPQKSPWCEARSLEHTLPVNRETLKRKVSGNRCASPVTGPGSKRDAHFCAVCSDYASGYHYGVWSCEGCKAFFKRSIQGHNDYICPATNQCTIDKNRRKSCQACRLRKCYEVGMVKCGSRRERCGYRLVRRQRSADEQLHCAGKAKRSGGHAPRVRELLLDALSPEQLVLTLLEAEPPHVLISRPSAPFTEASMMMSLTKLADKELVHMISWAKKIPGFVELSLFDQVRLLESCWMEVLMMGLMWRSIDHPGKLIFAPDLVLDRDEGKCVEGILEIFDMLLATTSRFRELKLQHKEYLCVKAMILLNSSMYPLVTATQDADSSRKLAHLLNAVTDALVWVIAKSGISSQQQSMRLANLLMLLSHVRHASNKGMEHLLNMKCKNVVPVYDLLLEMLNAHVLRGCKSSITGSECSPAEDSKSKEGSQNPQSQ
Estrogen receptor (Homo sapiens), sequence (P03372 whole entry, looked up, the tested form may be a part): as the sequence (P03372 whole entry, looked up, the tested form may be a part) above
Androgen Receptor/SRC-1 Co-activator, AR (gene 367), sequence (P10275 whole entry, looked up, the tested form may be a part): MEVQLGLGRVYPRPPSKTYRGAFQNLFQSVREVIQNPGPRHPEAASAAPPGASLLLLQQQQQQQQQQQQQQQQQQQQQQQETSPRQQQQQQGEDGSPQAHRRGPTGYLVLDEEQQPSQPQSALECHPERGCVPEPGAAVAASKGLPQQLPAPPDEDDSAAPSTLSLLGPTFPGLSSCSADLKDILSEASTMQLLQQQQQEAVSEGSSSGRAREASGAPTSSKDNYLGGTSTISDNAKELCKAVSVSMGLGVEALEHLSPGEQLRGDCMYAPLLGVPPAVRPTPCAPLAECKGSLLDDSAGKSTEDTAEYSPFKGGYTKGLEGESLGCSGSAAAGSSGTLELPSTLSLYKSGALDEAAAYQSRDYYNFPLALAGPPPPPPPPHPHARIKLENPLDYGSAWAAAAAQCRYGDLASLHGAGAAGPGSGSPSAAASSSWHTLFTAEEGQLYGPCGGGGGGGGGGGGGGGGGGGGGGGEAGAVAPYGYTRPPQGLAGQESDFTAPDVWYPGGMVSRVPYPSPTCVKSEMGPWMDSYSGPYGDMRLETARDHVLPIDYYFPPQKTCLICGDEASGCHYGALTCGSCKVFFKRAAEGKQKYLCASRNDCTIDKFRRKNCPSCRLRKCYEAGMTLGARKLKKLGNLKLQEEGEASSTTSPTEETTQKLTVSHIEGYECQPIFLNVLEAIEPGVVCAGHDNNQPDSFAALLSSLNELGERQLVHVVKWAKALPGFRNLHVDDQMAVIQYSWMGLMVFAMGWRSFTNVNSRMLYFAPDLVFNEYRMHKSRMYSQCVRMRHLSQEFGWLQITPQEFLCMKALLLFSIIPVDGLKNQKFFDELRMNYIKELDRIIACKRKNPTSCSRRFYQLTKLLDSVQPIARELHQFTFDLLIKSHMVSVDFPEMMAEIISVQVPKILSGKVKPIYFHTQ
chimpanzee Androgen Receptor (AR), AR (gene 747460), sequence (O97775 whole entry, looked up): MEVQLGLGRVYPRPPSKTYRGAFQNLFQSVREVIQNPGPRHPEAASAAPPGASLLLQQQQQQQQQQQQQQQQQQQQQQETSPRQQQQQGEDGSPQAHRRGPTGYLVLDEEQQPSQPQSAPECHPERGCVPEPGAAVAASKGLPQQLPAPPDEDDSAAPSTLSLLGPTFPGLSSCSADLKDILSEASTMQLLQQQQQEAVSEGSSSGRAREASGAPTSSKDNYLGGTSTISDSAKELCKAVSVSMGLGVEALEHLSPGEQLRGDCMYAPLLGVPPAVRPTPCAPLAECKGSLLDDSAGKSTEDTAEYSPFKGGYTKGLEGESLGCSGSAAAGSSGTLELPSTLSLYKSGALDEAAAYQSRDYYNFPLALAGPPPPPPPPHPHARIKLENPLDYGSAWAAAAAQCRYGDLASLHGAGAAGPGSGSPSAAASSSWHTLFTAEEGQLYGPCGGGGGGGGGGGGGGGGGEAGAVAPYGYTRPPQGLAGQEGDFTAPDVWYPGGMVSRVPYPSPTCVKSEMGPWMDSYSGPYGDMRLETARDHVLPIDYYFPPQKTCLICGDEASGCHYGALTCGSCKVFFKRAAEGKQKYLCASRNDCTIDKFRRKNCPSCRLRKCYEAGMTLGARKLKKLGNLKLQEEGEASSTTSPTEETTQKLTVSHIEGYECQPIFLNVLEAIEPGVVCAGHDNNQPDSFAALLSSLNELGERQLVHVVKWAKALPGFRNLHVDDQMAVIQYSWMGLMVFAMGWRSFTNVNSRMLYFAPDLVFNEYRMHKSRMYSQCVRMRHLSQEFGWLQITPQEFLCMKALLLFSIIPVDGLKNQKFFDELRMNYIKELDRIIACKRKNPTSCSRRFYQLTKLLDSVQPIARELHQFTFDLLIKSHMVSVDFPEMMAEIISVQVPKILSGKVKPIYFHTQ
Estrogen receptor beta (Homo sapiens), sequence (Q92731 whole entry, looked up, the tested form may be a part): as the sequence (Q92731 whole entry, looked up, the tested form may be a part) above
human Peroxisome Proliferator-activated Receptor alpha (PPARa), PPARA (gene 5465), sequence (Q07869 whole entry, looked up): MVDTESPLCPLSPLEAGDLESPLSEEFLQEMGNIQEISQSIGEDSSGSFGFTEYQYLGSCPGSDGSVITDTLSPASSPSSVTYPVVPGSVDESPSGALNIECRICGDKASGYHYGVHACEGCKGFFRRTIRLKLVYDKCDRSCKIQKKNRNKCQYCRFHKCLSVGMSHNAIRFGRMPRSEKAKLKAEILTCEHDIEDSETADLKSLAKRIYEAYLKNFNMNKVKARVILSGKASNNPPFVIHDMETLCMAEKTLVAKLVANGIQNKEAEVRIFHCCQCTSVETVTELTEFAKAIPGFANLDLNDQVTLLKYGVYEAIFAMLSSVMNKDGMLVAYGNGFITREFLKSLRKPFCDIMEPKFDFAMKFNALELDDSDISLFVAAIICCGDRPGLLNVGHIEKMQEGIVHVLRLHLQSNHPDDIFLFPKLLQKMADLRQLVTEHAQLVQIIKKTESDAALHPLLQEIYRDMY
human Adenosine Transporter (Adot), SLC29A1 (gene 2030), sequence (Q99808 whole entry, looked up): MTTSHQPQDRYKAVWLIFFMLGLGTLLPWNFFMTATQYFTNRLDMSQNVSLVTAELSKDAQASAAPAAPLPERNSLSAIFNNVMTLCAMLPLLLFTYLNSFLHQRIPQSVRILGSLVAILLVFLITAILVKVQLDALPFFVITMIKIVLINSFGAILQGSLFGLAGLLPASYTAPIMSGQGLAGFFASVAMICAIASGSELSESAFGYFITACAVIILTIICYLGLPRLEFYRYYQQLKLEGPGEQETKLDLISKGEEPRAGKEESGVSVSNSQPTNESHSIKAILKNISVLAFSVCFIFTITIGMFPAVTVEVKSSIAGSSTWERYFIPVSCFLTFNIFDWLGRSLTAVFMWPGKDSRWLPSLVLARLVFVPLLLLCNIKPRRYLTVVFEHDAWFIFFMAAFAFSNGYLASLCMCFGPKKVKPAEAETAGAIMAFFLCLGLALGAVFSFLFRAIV

Nc1nc2ncc(CNc3ccc(C(=O)N[C@@H](CCC(=O)O)C(=O)O)cc3)nc2c(=O)[nH]1
inactive: [1] | [2] | [3] | [4]
active: [5] 15.8 µM

Nc1ccc(Nc2ccccc2)cc1
inactive: [6] | [7] | [8]
active: [9] 46.3 µM

CC[C@H](C)C(=O)O[C@H]1C[C@@H](C)C=C2C=C[C@H](C)[C@H](CC[C@@H]3C[C@@H](O)CC(=O)O3)[C@H]21
active: [1] 24.9 µM | [10] 31.5 µM
inactive: [8] | [11] | [12] | [13] | [4]

Cn1cnc([N+](=O)[O-])c1Sc1ncnc2nc[nH]c12
inactive: [7] | [8] | [11] | [12] | [13] | [4] | [9] | [14]

CCC(C)(C)C(=O)O[C@H]1C[C@@H](C)C=C2C=C[C@H](C)[C@H](CC[C@@H]3C[C@@H](O)CC(=O)O3)[C@H]21
active: [15] 25 µM
inactive: [7] | [8] | [11] | [12] | [13] | [4]

COc1ccc2sc(C(=O)Nc3nnn[nH]3)c(OC(C)C)c2c1
inactive: [1] | [7] | [8] | [11] | [12] | [13] | [4]

CC(C)=CCC/C(C)=C\CO
inactive: [1] | [10]

CCOC(=O)COc1ccc2c(c1)CC(NCC(O)c1cccc(Cl)c1)CC2 (centres undefined)
inactive: [7] | [8] | [11] | [9] | [16]

O=C(OC[C@H]1O[C@@H](OC(=O)c2cc(O)c(O)c(OC(=O)c3cc(O)c(O)c(O)c3)c2)[C@H](OC(=O)c2cc(O)c(O)c(OC(=O)c3cc(O)c(O)c(O)c3)c2)[C@@H](OC(=O)c2cc(O)c(O)c(OC(=O)c3cc(O)c(O)c(O)c3)c2)[C@@H]1OC(=O)c1cc(O)c(O)c(OC(=O)c2cc(O)c(O)c(O)c2)c1)c1cc(O)c(O)c(OC(=O)c2cc(O)c(O)c(O)c2)c1
active: [1] 0.472 µM | PGR (gene 5241) 6.13 µM | [15] 3.15 µM

Oc1ccc2c(c1)-c1ccccc1C2
inactive: [17] | [9]
active: [1] 8.77 µM | [2] 35.1 µM | [3] 50 µM | [4] 12.7 µM | PGR (gene 5241) 9.66 µM

CC/C(=C\C(=N/O)C(N)=O)C(C)[N+](=O)[O-] (centres undefined)
inactive: [6] | [8] | [11] | [13] | [4]

CC(C)=CCCC(C)CCO (centres undefined)
inactive: [7] | [8] | [11] | [2] | [3] | [13] | [4] | [9]

CC(C)=CCC/C(C)=C/CO
inactive: [1]
